Compound activity deposited in PubChem BioAssay by National Center for Advancing Translational Sciences (NCATS).
Only some compounds are listed: those with a hit (about 1.1% of all), similar ones and a draw of the others.
RE007 growth inh: qHTS Assay for Inhibitors of the HIV-1 protein Vpr | AID 651644, 2012 | Potency, µM (doses to about 92.2 µM), for inactives: at the highest dose activity change, negative = less growth, actives largely listed as inhibitors | S. pombe RE007 Vpr strain, BacTiter-Glo ATP luminescence, 24 h | 360,000 tested, 0.21% active; active = well fitted falling curve with a large enough effect; inconclusive = small, poorly fitted or top-dose-only effect; inactive = no such curve, though single readings can be large or run the other way; also: potency is read from the fitted curve at half-maximal effect; % is scaled to controls: 0 for no effect and ±100 for the full control effect; nearly all actives have a fitted effect of over 50% in size
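Fission yeast RE007 carrying one integrated HIV-1 vpr copy, seeded at OD 0.01 in PMG+AL medium with 23 nL pinned compound. Grown 24 h at 30 degrees; viability read by BacTiter-Glo luminescence after 5 min.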
LmPK inhibitor: qHTS Assay for Inhibitors of Leishmania Mexicana Pyruvate Kinase (LmPK); Potency, µM (titrated, usually from 57.5 µM), without a hit: top-dose activity change, negative = inhibition, actives largely listed as inhibitors; 290,000 tested, 0.37% active; AID 1721, 2009; Q27686; purified LmPK, Kinase-Glo ATP luminescence, 1 h; also: potency is read from the fitted curve at half-maximal effect; % is scaled to controls: 0 for no effect and ±100 for the full control effect
Target sequence (Q27686 whole entry, looked up): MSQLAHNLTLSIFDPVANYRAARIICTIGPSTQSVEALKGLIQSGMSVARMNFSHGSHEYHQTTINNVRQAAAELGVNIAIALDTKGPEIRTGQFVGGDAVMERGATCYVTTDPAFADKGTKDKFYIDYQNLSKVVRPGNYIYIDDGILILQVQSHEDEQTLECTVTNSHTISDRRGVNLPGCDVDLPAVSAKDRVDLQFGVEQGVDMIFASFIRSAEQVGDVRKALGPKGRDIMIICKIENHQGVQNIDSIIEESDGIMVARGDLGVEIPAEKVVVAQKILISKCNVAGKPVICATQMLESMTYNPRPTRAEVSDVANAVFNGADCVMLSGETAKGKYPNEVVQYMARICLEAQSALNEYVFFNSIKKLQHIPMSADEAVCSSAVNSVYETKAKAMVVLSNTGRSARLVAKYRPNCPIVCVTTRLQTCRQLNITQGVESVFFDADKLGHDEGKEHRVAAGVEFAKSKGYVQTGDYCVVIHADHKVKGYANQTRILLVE
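ATP generated from ADP (0.1 mM) and PEP (0.5 mM) by 0.1 nM LmPK over 1 h at room temperature (pH 7.2 imidazole buffer) was detected by coupled luciferase luminescence. Values were normalized to uninhibited and no-enzyme wells.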
SARS PLP yeast: qHTS of Yeast-based Assay for SARS-CoV PLP. S. cerevisiae expressing SARS-CoV PLpro, growth rescue. Potency, µM (highest dose often 32.9 µM), for inactives: at the top dose activity, positive = growth rescue, hits mostly activators. 330,000 tested, 0.19% active. AID 485353, 2010; calls by dose curve; also: potency is read from the fitted curve at half-maximal effect; 0% is about no effect; nearly all actives have a fitted effect of over 55% in size
Giardia FBPA inh-1: qHTS Assay for Inhibitors of Fructose-1,6-bisphosphate Aldolase from Giardia Lamblia | AID 2451, 2010 | A8B2U2 | purified Giardia FBPA | 290,000 tested, 0.71% active | Potency, µM (top dose mostly 59.6 µM), for inactives: at the top dose activity, negative = inhibition, most hits filed as inhibitors; also: potency is read from the fitted curve at half-maximal effect; % is scaled to controls: 0 for no effect and ±100 for the full control effect; nearly all actives have a fitted effect of over 55% in size
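Giardia FBPA (40 nM reagent) was preincubated 10 min at RT with compound (up to 57.5 uM final), then substrate plus GAPDH/TPI/NAD/arsenate coupling system with diaphorase/resazurin was added; resorufin fluorescence (525/598 nm) was read after 20 min.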
Tb PYK inh: qHTS of Trypanosoma Brucei Inhibitors | pyruvate kinase (Trypanosoma brucei), Q57TT1 | TbPYK enzyme, Kinase-Glo Plus ATP luminescence, 45 min | Potency, µM (doses to about 76.8 µM), without a hit: at the top dose activity, negative = inhibition, hits mostly inhibitors | 410,000 tested, 0.12% active | AID 624173, 2012; also: potency is read from the fitted curve at half-maximal effect; % is scaled to controls: 0 for no effect and ±100 for the full control effect; nearly all actives have a fitted effect of over 50% in size
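TbPYK + substrate in 50 mM TEA pH 7.2, 100 mM KCl, 10 mM MgCl2, 0.05% BSA, 0.01% Tween-20; cpd pinned; ADP 130 uM final; 45 min RT; Kinase-Glo Plus 10 min; luminescence endpoint.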
LmPK confirm: Confirmation Assay for Inhibitors of Leishmania Mexicana Pyruvate Kinase (LmPK); Potency, µM (highest dose often 57.5 µM), without a hit: at the highest dose activity change, negative = inhibition, usual class: inhibitors; purified LmPK, Kinase-Glo ATP luminescence, 1 h; shares compounds with LmPK inhibitor; 150 tested, 40% active;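 active = compounds giving a full or partial concentration-response curve, as inhibitors or activators; inconclusive = weak, top-dose-only or unclear curve responses; inactive = no response at any tested dose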
Giardia growth: qHTS Assay for Inhibitors of Fructose-1,6-bisphosphate Aldolase from Giardia Lamblia: Giardia lamblia growth inhibition; AID 2785, 2010; 1,500 tested, 5% active; shares compounds with Giardia FBPA inh-1; Giardia lamblia trophozoite growth inhibition; Potency, µM (highest dose often 57.5 µM), for the others: at the highest dose activity change, negative = inhibition, actives largely listed as inhibitors;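 also: potency is read from the fitted curve at half-maximal effect; trophozoites exposed to compound for 48 h at 37 °C; % is scaled to controls: 0 for no effect and ±100 for the full control effect; nearly all actives have a fitted effect of over 70% in size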
Mammalian tox: qHTS Assay for Inhibitors of Fructose-1,6-bisphosphate Aldolase from Giardia Lamblia: Mammalian cellular toxicity | AID 2786, 2010 | shares compounds with Giardia FBPA inh-1 | Potency, µM (doses to about 57.5 µM), inactives show at the highest dose viability change, negative = toxicity, hits mostly inhibitors | 1,500 tested, 4% active | mammalian cell viability counter-screen, qHTS;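 also: Chinese hamster ovary cells used as mammalian cytotoxicity surrogate; viability measured as cellular ATP by luminescence; potency is read from the fitted curve at half-maximal effect; compound exposure lasted 48 h before reading; % is scaled to controls: 0 for no effect and ±100 for the full control effect; nearly all actives have a fitted effect of over 60% in size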
Giardia FBPA inh-2: qHTS Assay for Inhibitors of Fructose-1,6-bisphosphate Aldolase from Giardia Lamblia: Primary screen confirmation. 1,500 tested, 5% active. Potency, µM (highest dose often 57.5 µM), for inactives: top-dose activity change, negative = inhibition, most hits filed as inhibitors. purified Giardia aldolase enzyme activity, qHTS. shares compounds with Giardia FBPA inh-1; also: potency is read from the fitted curve at half-maximal effect; % is scaled to controls: 0 for no effect and ±100 for the full control effect; nearly all actives have a fitted effect of over 45% in size
Rabbit aldolase: qHTS Assay for Inhibitors of Fructose-1,6-bisphosphate Aldolase from Giardia Lamblia: Rabbit FBPA Selectivity. shares compounds with Giardia FBPA inh-1. Rabbit muscle FBPA enzyme inhibition, selectivity counter-screen. Potency, µM (top dose mostly 57.5 µM), without a hit: at the highest dose activity, negative = inhibition, most hits filed as inhibitors. 1,500 tested, 4% active; also: potency is read from the fitted curve at half-maximal effect; % is scaled to controls: 0 for no effect and ±100 for the full control effect; nearly all actives have a fitted effect of over 60% in size
Target sequence (P00883 whole entry, looked up): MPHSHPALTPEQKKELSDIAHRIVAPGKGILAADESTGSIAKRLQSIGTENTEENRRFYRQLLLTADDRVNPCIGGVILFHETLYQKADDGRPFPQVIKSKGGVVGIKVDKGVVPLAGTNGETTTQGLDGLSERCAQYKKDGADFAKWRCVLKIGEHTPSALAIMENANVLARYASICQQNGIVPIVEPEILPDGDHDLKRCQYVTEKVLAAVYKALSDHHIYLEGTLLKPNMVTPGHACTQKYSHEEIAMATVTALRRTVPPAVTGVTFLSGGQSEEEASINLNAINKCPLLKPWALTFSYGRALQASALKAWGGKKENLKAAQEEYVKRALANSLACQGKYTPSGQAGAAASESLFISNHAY
GAPDH counter: qHTS Assay for Inhibitors of Fructose-1,6-bisphosphate Aldolase from Giardia Lamblia: Coupling assay counterscreen confirmation; shares compounds with Giardia FBPA inh-1; GAPDH coupling enzyme counterscreen, biochemical, qHTS; Potency, µM (top dose mostly 57.5 µM), for inactives: at the top dose activity change, negative = inhibition, hits mostly inhibitors; 1,500 tested, 6% active; also: potency is read from the fitted curve at half-maximal effect; % is scaled to controls: 0 for no effect and ±100 for the full control effect; nearly all actives have a fitted effect of over 55% in size
An asterisk follows results filed as active; [ ] = another dose, or the depositor's remark. Unless noted, calls follow the shape of the dose curve; as a rule, active = well fitted curve in the direction sought with a large enough effect; inconclusive = small, poorly fitted or top-dose-only effect, or another doubt; inactive = no such curve, though single readings can be large; an effect the other way counts as inactive or inconclusive.

CCOc1ccccc1NC(=O)CSC1=Nc2ccccc2C2=NC(CC(=O)NCc3ccc4c(c3)OCO4)C(=O)N12 (stereo unspecified) was read as Tb PYK inh 3.4%.
`COc1cccc(C(=O)N2CCN(Cc3ccccn3)CC2)c1` gave RE007 growth inh -2.5%, LmPK inhibitor -2.5%, SARS PLP yeast -0.5%, Giardia FBPA inh-1 25.1µM*, Tb PYK inh -3.9%, Giardia growth 65.8%, Mammalian tox 11.4%, Giardia FBPA inh-2 2.8%, Rabbit aldolase -2.8% and GAPDH counter -26.4%.
Screening COc1ccc(C(=O)Nc2nc3ccccc3[nH]2)cc1 returned RE007 growth inh inconclusive, LmPK inhibitor inconclusive, SARS PLP yeast -5.9%, Giardia FBPA inh-1 -9.5% and Tb PYK inh -14.9%.
Fc1ccc(-c2nc3n(n2)Cc2ccccc2-3)cc1 was read as RE007 growth inh inconclusive, LmPK inhibitor 3.55µM*, SARS PLP yeast -12.8%, Giardia FBPA inh-1 -20.8%, Tb PYK inh -10.6% and LmPK confirm inconclusive.
Screening CCN1CCN(CCCN(Cc2ccco2)C(=S)Nc2cc(Cl)ccc2C)CC1 returned RE007 growth inh -5.5%, LmPK inhibitor 2.8%, SARS PLP yeast 2.5%, Giardia FBPA inh-1 15.8µM*, Tb PYK inh -8.5%, Giardia growth inconclusive, Mammalian tox -8.5%, Giardia FBPA inh-2 -4.4%, Rabbit aldolase 7.1% and GAPDH counter 10.2%.
`COc1ccc(NCC(=O)N/N=C/c2c(C)nn(Cc3ccccc3)c2Cl)cc1` gave LmPK inhibitor 0.6%, SARS PLP yeast -4.8%, Giardia FBPA inh-1 inconclusive and Tb PYK inh -4.6%.
Screening Nn1c(Cc2ccccc2F)n[nH]c1=S returned RE007 growth inh -5.3%, LmPK inhibitor 5.2%, SARS PLP yeast 3.0%, Giardia FBPA inh-1 14.1µM*, Tb PYK inh -13.8%, Giardia growth -19.2%, Mammalian tox -3.1%, Giardia FBPA inh-2 -3.8%, Rabbit aldolase 8.9% and GAPDH counter -0.3%.
CCOC(=O)C1=C(Cn2cnc3ccccc32)NC(=O)NC1c1cc(C)ccc1C (stereo unspecified) was read as RE007 growth inh 10.9%, LmPK inhibitor 5.0%, SARS PLP yeast -4.8%, Giardia FBPA inh-1 8.6% and Tb PYK inh -3.4%.
For COc1ccc(OC)c(N=c2ssnc2Cl)c1 the results were RE007 growth inh inconclusive, LmPK inhibitor -22.2%, SARS PLP yeast -0.2%, Giardia FBPA inh-1 17.7µM*, Tb PYK inh 28.2µM*, Giardia growth inconclusive, Mammalian tox 8.9%, Giardia FBPA inh-2 -10.0%, Rabbit aldolase 4.7% and GAPDH counter -3.7%.
Screening CN1CCc2cccc3c2C1Cc1ccc(O)c(O)c1-3 (stereo unspecified) returned RE007 growth inh 11.9%, LmPK inhibitor 3.16µM*, SARS PLP yeast -19.2%, Giardia FBPA inh-1 14.1µM*, Tb PYK inh -3.0%, LmPK confirm 0.8%, Giardia growth 6.0%[10.4 µM], Mammalian tox -18.2%, Giardia FBPA inh-2 inconclusive, Rabbit aldolase inconclusive and GAPDH counter -9.7%.
For O=C(Cc1ccc(Cl)cc1)NCC(c1cccs1)S(=O)(=O)c1ccc(F)cc1 (stereo unspecified) the results were Tb PYK inh 0.4%.
`CC(C)c1cccc(OCCCCN(C)C)c1` gave RE007 growth inh 3.2%, LmPK inhibitor -0.7%, SARS PLP yeast -0.4%, Giardia FBPA inh-1 15.8µM*, Tb PYK inh -3.6%, Giardia growth inconclusive, Mammalian tox -5.6%, Giardia FBPA inh-2 7.5%, Rabbit aldolase 5.5% and GAPDH counter 2.0%.
CC1=C(C#N)C(=O)N(C2CCS(=O)(=O)C2)C(=O)/C1=C\c1ccc(C)o1 (stereo unspecified) was read as LmPK inhibitor 4.8%, SARS PLP yeast 0.4%, Giardia FBPA inh-1 12.6µM*, Giardia growth 46.6%, Mammalian tox 5.3%, Giardia FBPA inh-2 inconclusive, Rabbit aldolase inconclusive and GAPDH counter inconclusive.
Screening CCCCC1(C)NC(=S)N2N1C(=S)NC2(C)CCCC (stereo unspecified) returned RE007 growth inh 4.5%, LmPK inhibitor 2.7%, SARS PLP yeast 6.1%, Giardia FBPA inh-1 15.8µM*, Tb PYK inh inconclusive, Giardia growth inconclusive, Mammalian tox 21.0%, Giardia FBPA inh-2 9.7%, Rabbit aldolase 1.9% and GAPDH counter 13.3%.
`Cc1ccccc1N1CCN(C(=S)c2ccc(-c3cccc([N+](=O)[O-])c3)o2)CC1` gave RE007 growth inh -0.2%, LmPK inhibitor -2.1%[11.5 µM], SARS PLP yeast 0.2%, Giardia FBPA inh-1 13.0% and Tb PYK inh -13.4%.
CCOC(=O)C1CCN(Cc2ccccn2)CC1 was read as LmPK inhibitor 0.1%, SARS PLP yeast -4.0%, Giardia FBPA inh-1 17.8µM*, Giardia growth inconclusive, Mammalian tox -2.3%, Giardia FBPA inh-2 -0.3%, Rabbit aldolase 11.0% and GAPDH counter 5.1%.
Cc1ccc(CN2C(=O)c3ccccc3Sc3ccc(C(=O)N4CCOCC4)cc32)cc1 was read as Tb PYK inh -1.6%.
